This is one part of a sample in which hits are shown more often than they occur.
Methyltransferases: Primary Screen for Target Class Profiling of Small Molecule Inhibitors of Methyltransferases; purified enzyme, MTase-Glo SAH luminescence; stronger effect = lower value; calls only at 40 µM; 3.9% of 25,000 active; call rule not given here
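Each enzyme was assayed with SAM and its substrate. SAH formation detected by MTase-Glo luminescence; single-point 40 uM screen[…].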
MTase-Glo counter: counter-screen for methyltransferase inhibitors: coupling enzymes without methyltransferase; shares compounds with Methyltransferases; MTase-Glo coupled enzymes, SAH conversion luminescence, no MTase; Potency, µM (doses to about 57.3 µM), most hits filed as inhibitors; 6% of 180 active; AID 1745851; active = well fitted inhibition curve with a large enough effect
Each line names hits and unclear results; the compound was inactive in the other large screens (follow-up assays come after a bar, where shown); ! = a repeat was not active.

O=[S+]1([O-])NC2(CCCN(Cc3c(F)cccc3Cl)C2)COc2ccccc21 (configuration not stated)	Methyltransferases active | MTase-Glo counter inactive
C=C(F)c1sc(CNCCCNc2cc(=O)c3ccccc3[nH]2)c(C)c1Br	Methyltransferases active
Cc1cccc(CN2C(=O)c3cc4ccccc4n3CC2(C)C(=O)NCCC(C)C)c1 (configuration not stated)	none
CC1(C(=O)NC2CCCCCC2)Cn2nc(C3CC3)cc2C(=O)N1Cc1cccc(Cl)c1 (configuration not stated)	none
COc1ccc(CNC(=O)c2ncn3c2C(=O)N(C2CC2)C(C)(C(=O)NCc2ccc(OC)cc2)C3)cc1 (configuration not stated)	none
C=C(CO)C(=O)O[C@H]1C[C@@]23O[C@@H]2CC/C(=C/[C@H]2OC(=O)C(=C)[C@H]12)CO[C@H]3O	none
CCc1cc2c(cc3n2CC(C)(C(=O)NC2CCC(C)CC2)N(Cc2ccccc2C)C3=O)s1 (configuration not stated)	none
CCN(CC)CCCN1C(=O)c2cc3occc3n2CC1(C)C(=O)NC1CCCCCC1 (configuration not stated)	none
c1ccc2c(Oc3nc(Nc4ccc(N5CCOCC5)cc4)c4ncn(C5CCCCC5)c4n3)cccc2c1	Methyltransferases active
Cc1ccc(N2C(=O)c3nc4ccccc4n3CC2(C)C(=O)NC2CCCCCC2)cc1 (configuration not stated)	none
COc1ccc(-c2nnc3n(Cc4ccccc4Cl)c(=O)c4ccccc4n23)c(OC)c1	none
Cc1ccc(C)c(N2CCN(CCN3C(=O)c4ccc(-c5ccco5)n4CC3(C)C(=O)NC3CCCCCC3)CC2)c1 (configuration not stated)	none
COc1ccc(N(C(=O)c2ccncc2)S(=O)(=O)c2ccc3c(c2)n(C)c(=O)n3C)cc1	none
Cc1ccc(Cn2c(=O)c3ccccc3n3c(SCC(=O)NCc4ccccc4)nnc23)cc1	none
CC1(C(=O)NCc2ccccc2)Cn2nc(-c3ccccc3)cc2C(=O)N1c1ccc2c(c1)OCCO2 (configuration not stated)	none
Cc1nnc2n(-c3ccccc3)c(=O)c3ccc(C(=O)NCc4ccc5c(c4)OCO5)cc3n12	none
CC(C)CCN1C(=O)c2ccc(-c3ccco3)n2CC1(C)C(=O)NC1CCCCCCC1 (configuration not stated)	none
C[C@@H]1O[C@@H](O[C@@H]2[C@@H](O)[C@H](O[C@H]3[C@H](O[C@H]4CC[C@@]5(C)C(CC[C@]6(C)C5CC=C5[C@@H]7CC(C)(C)CC[C@]7(C(=O)O[C@@H]7O[C@H](CO)[C@@H](O)[C@H](O)[C@H]7O)CC[C@]56C)C4(C)C)O[C@H](C(=O)O)[C@@H](O)[C@@H]3O)OC[C@H]2O)[C@H](O)[C@H](O)[C@H]1O (some centres not stated)	none
CC1CCC(NC(=O)C2(C)Cn3c(ccc3-c3ccccc3)C(=O)N2Cc2ccccc2Cl)CC1 (configuration not stated)	none
CC(C)NCC(O)c1ccc(O)c(O)c1 (configuration not stated)	none
Cc1cnc(Nc2ccc(CN3CCOCC3)cc2)nc1Nc1cccc(S(=O)(=O)NC(C)(C)C)c1	Methyltransferases active
OCC1(Cc2ccccc2)CCCN(Cc2cn[nH]c2-c2ccc(F)cc2)C1 (configuration not stated)	Methyltransferases active | MTase-Glo counter inactive
Cc1ccc(Cn2nc3n(C)c(=O)c4ccc(C(=O)NC5CCCC5)cc4n3c2=O)cc1	none
COC(=O)c1cc2n(n1)CC(C)(C(=O)NC1CCCCCC1)N(c1cccc(OC)c1)C2=O (configuration not stated)	none
COc1ccccc1CC(=O)N1CCCc2ncc(C(=O)Nc3cccc(Cl)c3)cc21	Methyltransferases active | MTase-Glo counter inactive
COc1ccc(NC(=O)c2ncn3c2C(=O)N(C2CC2)C(C)(C(=O)NCc2ccc(F)cc2)C3)cc1Cl (configuration not stated)	none
CC(C)(O)c1ccc2c(c1)ncn2-c1cccc(-c2ccccc2C#N)c1	Methyltransferases active
CCN(CC)c1nc2c(-c3cccc(F)c3)nnn2c2ccc(Cl)cc12	none
CCOc1ccc(CN2C(=O)c3cc(-c4ccc(OC)cc4)nn3CC2(C)C(=O)NCc2ccccc2)cc1 (configuration not stated)	none
CC1(CO)CC(O)C2(C)CCC3(C)C(=CCC4C5(C=O)CCC(OC6OC(C(=O)O)C(O)C(O)C6OC6OC(C(=O)O)C(O)C(O)C6O)C(C)(C)C5CCC43C)C2C1 (configuration not stated)	Methyltransferases active
Cc1ccc(Cn2c(=O)c3ccccc3n3c(=O)n(Cc4cccc(C)c4)nc23)cc1	none
Cc1cc(C)cc(NS(=O)(=O)c2cc3c(cc2Cl)n(C)c(=O)n3C)c1	none
Cc1cccc(NC(=O)CN(C)S(=O)(=O)c2ccc3[nH]c4c(c3c2)CCCC4)c1	none
COCCCN1C(=O)c2cc3occc3n2CC1(C)C(=O)NC1CCCCCC1 (configuration not stated)	none
O=C1NC2(CCN(Cc3ccccc3)C2)COc2ccccc21 (configuration not stated)	none
O=C(Cn1ccc2cc(S(=O)(=O)N3CCCCC3)ccc21)NCCCN1CCOCC1	none
CC1CCCC(NC(=O)C2(C)Cn3c(nc4ccccc43)C(=O)N2CC2CCCO2)C1C (configuration not stated)	none
CCC(C)NC(=O)c1ccc2c(=O)n(C)c3nnc(SCc4ccccc4)n3c2c1 (configuration not stated)	none
NC(=O)c1cccc2[nH]c(-c3ccc([C@@H]4CCCN4)cc3F)nc12	Methyltransferases active
C=C1CC[C@H]2C(=C)CC[C@H]3C(=C)C(=O)O[C@@H]3[C@@H]12	none
C[n+]1cc2c3c(ccc2c2ccc4cc5c(cc4c21)OCO5)OCO3	Methyltransferases active
CCn1c(-c2nonc2N)nc2c(C#CC(C)(C)O)ncc(OCC3CCCNC3)c21 (configuration not stated)	Methyltransferases active
Cc1ccccc1CNC(=O)Cn1ccc2cc(S(=O)(=O)N3CCCC3)ccc21	none
CCCCNc1nc2c(S(=O)(=O)c3ccc(C)cc3)nnn2c2ccccc12	none
Cc1ccc(-c2noc(-c3cccc(S(=O)(=O)N4CCN(c5cc(C)ccc5C)CC4)c3)n2)cc1	none
COc1ccccc1CN1C(=O)c2nc3ccccc3n2CC1(C)C(=O)NC1CCCCCC1 (configuration not stated)	none

Screening results: PubChem BioAssay, National Center for Advancing Translational Sciences (NCATS)
